Bioassay records as filed in PubChem.
Efa HMGR inh – blocks class II HMG-CoA reductase of Enterococcus faecalis; 190,000 compounds, 0.41% hits; inhibition, % at 10 µM; purified E. faecalis HMGR, NADPH absorbance 340 nm kinetic;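 active means inhibition above a set limit, the median over all tested compounds plus 3 SD, cut at about 9.5% in these data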;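 further: enzyme runs in reverse so mevalonate oxidation gives rising NADPH absorbance; 0% = complete reaction with DMSO and 100% = background rate lacking mevalonate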
Furin inhibitor – blocks human furin protease activity; P09958; purified furin, fluorogenic substrate cleavage; inhibition, % at 20 µM or 30 µM; 220,000 compounds, 0.061% hits; AID 463115; in the data active means inhibition above about 25%
PGE2 EP2 inh – blocks the human prostaglandin E2 receptor EP2 | 260,000 compounds, 0.52% hits | C6 glioma cells expressing human EP2, cAMP TR-FRET; cells stimulated with saturating PGE2 | inhibition, % at 25 µM;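 active means percent inhibition above 40 after rounding to a whole number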;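 further: rat C6 glioma host cells with rolipram phosphodiesterase inhibitor present; the protocol text gives 20 µM as final concentration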
Target sequence (P43116 whole entry, looked up): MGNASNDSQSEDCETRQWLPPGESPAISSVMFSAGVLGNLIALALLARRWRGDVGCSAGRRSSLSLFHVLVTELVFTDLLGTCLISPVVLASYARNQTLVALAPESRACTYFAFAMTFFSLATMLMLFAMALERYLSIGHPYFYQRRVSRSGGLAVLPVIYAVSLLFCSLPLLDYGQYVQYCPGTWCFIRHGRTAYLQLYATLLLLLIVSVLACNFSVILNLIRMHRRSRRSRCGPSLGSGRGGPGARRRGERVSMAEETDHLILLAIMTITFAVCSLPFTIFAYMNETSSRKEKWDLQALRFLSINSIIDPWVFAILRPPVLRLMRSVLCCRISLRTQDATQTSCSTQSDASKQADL
m-calpain inh – inhibitors of pig calpain II; purified calpain II, fluorogenic peptide substrate, 30 min; inhibition, % at 16 µM; 220,000 compounds, 0.37% hits; AID 1236;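 active means inhibition above about 50%, limit read from the data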
EP2 modulator – modulates human prostaglandin E2 receptor EP2 signaling | EP2-expressing cells, cAMP HTRF FRET, PGE2 co-stimulation | induction, % at 25 µM | 260,000 compounds, 0.83% hits | AID 940;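 active means compounds whose cAMP rise, as percent of the full-agonist control response, exceeds 60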;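 further: rat C6 glioma line stably carrying human EP2 under a CMV promoter; the protocol text gives 20 µM as final concentration; 100% = response of wells given 1 µM PGE2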
An asterisk follows results filed as active; i = inactive; x = no result given. Most compounds without a hit are left out; they make up all but 1.9% or so of the library.

SMILES	Efa HMGR inh	Furin inhibitor	PGE2 EP2 inh	m-calpain inh	EP2 modulator
CSc1nc(-c2ccc(Cl)cc2)nn1S(=O)(=O)c1ccc(Cl)cc1	1	-19	12	-14	51
Cc1cccnc1NC(=O)Cn1nc([N+](=O)[O-])cc1C	14*	-21	11	-8	13
CCCn1c(=O)[nH]c(=O)c2c(C(F)(F)F)cc(-c3ccc(C)cc3)nc21	-6	-34	9	-160	40
CCc1ccc2[nH]c3nc4ccccc4nc3c2c1	x	x	11	x	-7
O=C1CC2C(=O)NCCN2C(=NC(=O)c2ccc(Cl)cc2)N1 (stereo not drawn)	-11	-24	4	92*	2
COc1ccc(-c2noc(COc3ccc4c(c3)OCO4)n2)cc1OC	-2	-22	10	20	-47
Cc1ccc(NC(=O)CSc2nnc3c(n2)[nH]c2ccc(C)cc23)cc1	x	x	13	x	-27
CCN(CC)C(=O)c1sc(NC(=O)c2ccccc2)c(C(=O)OC)c1C	x	x	14	x	34
Cc1occc1-c1nnc(SCC(N)=O)o1	-7	-15	6	-31	19
COc1ccc(S(=O)(=O)N2CCCC(C(=O)Nc3cc(C)cc(C)c3)C2)cc1Cl (stereo not drawn)	x	x	9	x	-49
O=C(CCCSc1nc(-c2ccco2)cc(C(F)(F)F)n1)NCc1ccncc1	x	x	9	x	-40
Cc1cc(C)nc(SCNC(=O)c2ccccc2)n1	11*	-13	3	-10	21
O=C(Nc1ccc(F)cc1)C(=O)c1c(O)[nH]c2ccc([N+](=O)[O-])cc12	x	-15	11	57*	-26
Clc1cc2c(c(CSc3nc4ccccc4[nH]3)c1)OCOC2	x	x	5	x	-110
Cc1ccc2[nH]c3c(N4CCc5ccccc5C4)ncnc3c2c1	-2	-19	28	-26	-76
CCN(CC)S(=O)(=O)c1ccc(C)c(NC(=S)NNC(=O)C2CC2)c1	-5	-11	4	76*	27
CC(C)Cn1c(=O)c(C(=O)NCc2ccccn2)c(O)c2ccccc21	0	2	15	-24	62*
O=C(O)/C=C/c1cccc(NC(=O)c2ccccc2)c1	x	-5	7	7	93*
O=c1[nH]c2ccc(Br)cc2c(-c2ccccc2)c1CN1CCOCC1	-3	-12	12	-20	9
Cc1nn(C)cc1-c1nc2cnccn2c1NCc1ccccc1	x	x	x	x	-13
CCc1ccc2[nH]c(=O)c(CN(Cc3cccs3)C(CC)c3nnnn3C(C)(C)CC)cc2c1 (stereo not drawn)	x	x	11	x	61*
COc1ccc(CCC2CCN(C)CC2)c(O)c1	x	x	5	x	-52
COc1ccc(-c2cn3cccnc3n2)cc1NC(=O)c1cc(OC)c(OC)c(OC)c1	9.6*	-16	5	i	-63
CCOc1ccccc1NC(=O)Cn1nnc(-c2ccccc2-n2cnnn2)n1	x	x	8	x	-23
O=C1c2ccccc2C(=O)c2c(Nc3ccc4c5c(cccc35)C(=O)c3ccccc3-4)cccc21	x	x	43*	x	19
SMILES	Efa HMGR inh	Furin inhibitor	PGE2 EP2 inh	m-calpain inh	EP2 modulator
CCC(=O)c1cn(CC(=O)NC(C)(C)C)c2ccccc12	x	x	3	x	-17
O=C(CSc1nc2ccccc2c2ccccc12)c1ccccc1	x	x	15	x	-7
CCN(CC)S(=O)(=O)c1ccc(N2CCC(CNC(=O)C3CCCO3)CC2)cc1 (stereo not drawn)	x	x	5	x	-25
Cc1cc(C)n(CCC(=O)NC(C)c2nc3cccnc3n2C(C)C)n1 (stereo not drawn)	x	x	8	x	-18
CCCCCn1c(Sc2nc3ccccc3s2)nc2c1c(=O)[nH]c(=O)n2C	-2	-25	7	-16	63*
Cc1ccc(NC(=O)c2cccs2)cc1	-1	-18	8	-6	-1
CCOC(=O)N1CCc2c(sc3c2c(=O)n(Cc2ccccc2)c(=O)n3CC(=O)NCCOC)C1	-8	-11	4	58*	5
O=C(O)c1cccc(Nc2cc(Cl)c3nonc3c2[N+](=O)[O-])c1	-5	8	3	14	0
Cc1occc1-c1nnc(SCC(=O)N2CCCCC2)n1Cc1ccccc1	x	x	5	x	-24
COc1ccc2nc3cc(Cl)ccc3c(Nc3ccc(O)c(CN4CCN(C)CC4)c3)c2c1	x	x	90*	x	-34
COc1ccc(NC(=O)c2cccnc2Cl)c(S(=O)(=O)N2CCOCC2)c1	-3	-9	5	-11	17
Nc1cc2nc3ccccc3oc-2cc1=O	x	6	42*	9	-40
COc1ccc(S(=O)(=O)N(CC(=O)N2CCC(C)CC2)c2ccccc2)cc1OC	x	x	7	x	-3
Cc1ccccc1/C=C\c1nc2ccccc2c(=O)n1Cc1ccccc1	-1	0	10	30	63*
CN1CCc2c(sc3c2C(=O)NC(c2ccc4c(c2)OCO4)N3)C1 (stereo not drawn)	x	x	41*	x	x
Cc1cc(NC(=S)N(Cc2cccc(Br)c2)CC2CCC(C(=O)O)CC2)ccc1Cl (stereo not drawn)	1	7	2	53*	3
CCOc1ccc(NS(=O)(=O)c2ccc(NC(=S)NC(=O)CC(C)C)cc2)cc1	-3	3	15	52*	-34
COc1ccc(NC(=S)NCCc2c[nH]c3ccccc23)c(OC)c1	3	-12	55*	33	-58
COc1ccc(NC(=O)CSc2nc3ccccc3c3nc4ccccc4n23)cc1	1	-25	9	-50	19
CCN1CCCC1CNCC(=O)NC1(C)C2CCC(C2)C1(C)C (stereo not drawn)	x	x	16	x	-20
CN(C)Cc1cc(C(C)(C)C)ccc1-c1ccc(C(C)(C)C)cc1CN(C)C	x	x	50*	x	7
COc1c(Cl)cc(C(=O)Nc2ccccc2-c2ccccc2)cc1Cl	0	-13	x	54*	29
O=C(Nc1ccccc1)N(CCN1CCOCC1)Cc1ccccc1F	0	30*	4	22	20
COC(=O)/C=C1\OC(c2ccccc2)=CC1=O	3	-19	124*	0	-121
Cc1ccccc1NC(=O)c1ccc(N/N=C/c2ccccc2O)c([N+](=O)[O-])c1	4	-4	x	55*	7
SMILES	Efa HMGR inh	Furin inhibitor	PGE2 EP2 inh	m-calpain inh	EP2 modulator
CCCN(CCC)C(=O)NC1CC(=O)N(c2ccc(OC)cc2)C1 (stereo not drawn)	-8	-13	68*	3	-8
O=C(N=Nc1c(O)[nH]c2ccc(Cl)cc12)c1cc(-c2cccs2)nc2ccccc12	-1	4	3	89*	19
CC1(C)Cc2ccccc2C(C[n+]2ccccc2)=N1	x	x	7	x	-37
Cc1nn(-c2ccc(Cl)cc2)c(=O)c2ccccc12	-2	-18	10	-6	24
COC(=O)/C(=C\c1ccc(-c2cc(Cl)ccc2Cl)o1)C(C)=O	x	x	50*	x	-98
COc1cccc(OCc2cc(/C=N/Nc3ccc(C(=O)O)cc3)ccc2OC)c1	x	-8	9	-12	62*
CCn1c(SCC(=O)N2CCOCC2)nnc1-c1ccc(OC)cc1	x	x	5	x	6
COc1ccc(/C=N/N(C(C)=O)c2nc(-c3ccc(C)cc3)cs2)cc1	-3	-15	9	-40	37
